Screening results: PubChem, Broad Institute
These entries were drawn from the full list.
aSyn UTR act – Activators working through SNCA 5'UTR binding (MLPCN); activity score, % (tested at 7.5 µM), hits read low; alpha-synuclein 5'UTR reporter, activators screen; actives 7.1% (n = 300,000); AID 1814; in the data active = activity score below about -60%
* hit, by the source's call.

SMILES	aSyn UTR act
Cc1cccc(NC(=O)c2cc(-c3cc(C)cc(C)c3O)n[nH]2)c1	-67*
CC1CCC2(CC1)NC(=O)N(CC(=O)Nc1ccc3c(c1)OCCO3)C2=O (stereo not drawn)	-100*
O=C(CSCc1ccccc1Cl)Nc1ccc2c(c1)OCCO2	-152*
CCCCOc1ccc(C(=O)N=c2sccn2C)cc1OC	-164*
CC(=O)N(C)c1ccc(NC(=O)/C=C/c2ccccc2Cl)cc1	-85*
Cc1cccc(-c2nc(C#N)c(N3CCCCCC3)o2)c1	-68*
COc1ccc(-c2ccc(CO)o2)cc1N	-82*
CC(C)CC[n+]1ccccc1/C=C/c1ccc(N(C)C)cc1	79
C=CCN1c2ccccc2[C@]23C[C@@H](C(=O)OC)N(C(=O)c4cc(C)oc4C)C2=NC(C(=O)OC)=C(C(=O)OC)[C@H]13	-62*
CCc1cccc(NC(=O)c2ccc(Br)o2)c1	-116*
COc1ccc(NC(=O)C(=O)Nc2cccc3cccnc23)cc1OC	-114*
CC(C)c1ccc(/C=C/C(=O)NC(=S)Nc2ccc(CN3CCOCC3)cc2)cc1	-130*
CCC(C)(C)c1ccc(OCCCC[n+]2cccc(C)c2C)c(C(C)(C)CC)c1	101
CCCCNC(=S)Nc1ccc(-c2nc3ccc(C)cc3s2)cc1	-159*
N/C(CS(=O)(=O)c1ccccn1)=N\OC(=O)c1ccccc1Cl	-114*
c1ccc(-c2noc(C34CC5CC(CC(C5)C3)C4)n2)nc1	-209*
Cc1cc(C(=O)N/N=C/c2cc(Br)ccc2OC(=O)c2ccc(Br)cc2)n[nH]1	84
c1cc2c(cnc3cscc32)s1	-69*
C=CCNC(=O)C1CC(=O)N(c2ccc(OCC(=O)Nc3ccccc3)cc2)C1 (stereo not drawn)	-94*
C/C(=N\N=C(N)N)c1cc(Cl)ccc1Cl	65
O=Cc1c(N2CCN(c3ccccc3)CC2)nc2ccccn2c1=O	-86*
Cc1cc(=O)n2nc(-c3ccccc3)sc2n1	-99*
O=C(Nc1cccc(Cl)c1)OCCOc1ccccc1	-140*
COc1ccc(N2CCN(C(=O)c3ccc(Cn4c(=S)[nH]c5ccc(N6CCOCC6)cc5c4=O)cc3)CC2)cc1	-111*
Nc1c(C(=O)Nc2ccc3c(c2)OCCO3)nnn1Cc1ccc(F)cc1	-179*
SMILES	aSyn UTR act
O=C(c1ccncc1)N1N=C(c2ccc(Cl)cc2)CC1c1ccccc1O (stereo not drawn)	-128*
CCc1ccc2oc(C(=O)Nc3nonc3CC)c(C)c2c1	-135*
O=C(Nc1ccc(N2CCOCC2)c(Cl)c1)c1ccc(Cl)cc1	-126*
Cc1cccc(NC(=O)c2c(C)nn(-c3ccccc3)c2Cl)c1	-97*
CCc1ccccc1NC(=O)c1cc(-c2cccc(O)c2)on1	-81*
O=C1c2cc(F)ccc2-n2c1nc1ccccc1c2=O	66
Cc1c(C)c2ccc(OCC(=O)Nc3nccs3)cc2oc1=O	66
Cc1ccc(SC[C@H](CC(C)C)N2CCN(C)CCC2=O)cc1	-135*
Cc1ccc(/C=N/NC(=S)N2CCOCC2)cc1	-85*
O=C(O)CCCC(=O)Nc1ccc(OCc2nc3ccccc3s2)cc1	-67*
CCOc1ccc(S(=O)(=O)N(CC(=O)N/N=C/c2ccc(-c3ccc([N+](=O)[O-])cc3)o2)c2ccccc2)cc1	-72*
N/C(=N\OC(=O)c1cccc(Br)c1)c1ccccc1	-305*
CSc1ccc(CNc2ccc(Cl)cc2)cc1	-114*
COc1ccc2nc(C)cc(SCC(=O)N/N=C/c3ccc(O)cc3O)c2c1	80
CCCn1c(N2CCN(CC(=O)c3c(C)n(C)c4ccc(OC)cc34)CC2)nc2c1c(=O)[nH]c(=O)n2C	63
Clc1ccc(N2CCN(c3cnc4ccccc4n3)CC2)cc1	-137*
COc1ccc(/C(N)=N/OC(=O)CSc2ccccc2)cc1OC	-125*
COC(=O)CN(C)C(=O)c1ccc2nc(Cc3cccc(Cl)c3)oc2c1	-109*
Cc1[nH]c2ccccc2c1/C=N/Nc1ccccn1	-100*
CCOC(=O)c1csc(-c2ccc([N+](=O)[O-])cc2)n1	-67*
O=C1NC(c2ccccc2Br)=N/C1=C\c1ccco1	-165*
O=C(CSc1nc2cc(Cl)ccc2o1)Nc1ccc(N2CCOCC2)cc1	-133*
N#C/C(=C\c1ccc(N2CCCCC2)o1)C(=O)Nc1cccc(Br)c1	-178*
O=C(CNC(=S)NC(=O)c1ccccc1)c1ccccc1	-83*
Fc1ccccc1/C=N/Nc1nc2ccccc2o1	-200*
SMILES	aSyn UTR act
CCOc1ccc(-n2nc3ccc(N)cc3n2)cc1	73
COc1ccc2cc1Oc1ccc(cc1)C[C@H]1c3c(cc4c(c3Oc3cc5c(cc3OC)CCN(C)[C@@H]5C2)OCO4)CCN1C	109
Nc1cc(N)nc(SCc2ccccc2)n1	-110*
COc1cccc(-c2nn(C)c3sc(C(=O)NCCCN(C)Cc4ccccc4)cc23)c1	-76*
O=[N+]([O-])c1ccccc1S(=O)(=O)c1ccccc1	-79*
O=C(Nc1ccc2c(c1)OCCO2)c1ccc(Cl)c(S(=O)(=O)N2CCOCC2)c1	-67*
COc1ccc2cc3c(N)c(C(=O)N4CCCC4)sc3nc2c1	-189*
CCOC(=O)C1=C(c2ccccc2)O/C(=C(/C#N)C(F)(F)F)S1	-64*
Cn1cccc1/C=C1\CCC/C(=C\c2cccn2C)C1=O	-154*
CC(=O)N1CCN(S(=O)(=O)c2cccc(C(=O)Nc3ccc(C)cn3)c2)CC1	-71*
CC(Oc1ccc(Cl)cc1Cl)C(=O)Nc1cccc(O)c1 (stereo not drawn)	-62*
Cc1cccc2nc3c(nc12)-c1ccccc1C3=O	-106*
CCCN1CCC(=O)N([C@H](CSc2ccccc2)CC(C)C)CC1	-100*
CCOc1ccc2c(c1)nc(SCC(=O)c1cccs1)n2C	-67*
Cc1ccc(NC(=O)CN(C)S(=O)(=O)c2cccs2)cc1C	-86*
CCOc1ccc(NC(=O)Nc2cc(C)ccc2F)cc1	-199*
CCC(=O)Nc1ccc(/C=C(\C(C)=O)C(=O)c2ccccc2)cc1	-77*
S=C(NCCN1CCOCC1)Nc1ccc(-c2nc3ccccc3[nH]2)cc1	-129*
COc1ccc(C2=NN(C(C#N)c3ccc(OC)cc3)C(c3ccccc3)C2)cc1 (stereo not drawn)	-250*
COC(=O)c1ccc(CSC2=NCCS2)cc1	-83*
Cc1ccc2cc(C3C(C#N)=C(N)Oc4c3ccc3cccnc43)c(=O)[nH]c2c1 (stereo not drawn)	61
Cc1ccccc1N=Nc1ccc(O)c2ncccc12	54
O=C(NCCNc1ccccc1[N+](=O)[O-])c1cc(F)c(F)cc1Cl	-93*
O=c1cc(-c2ccc(Cl)cc2)[nH]c2ccccc12	-69*
N#CC1=C(N)N2C(=C(C#N)C1c1cccc(Br)c1)Nc1ccccc12 (stereo not drawn)	60
SMILES	aSyn UTR act
CCCc1nc2c(sc3nc4c(cc32)COC(C)(C)C4)c(=O)n1Cc1ccco1	-65*
Cc1ccc(C2(C)NC(=O)N(CC(=O)Nc3ccc(-c4nc5ccc(C)cc5s4)cc3)C2=O)cc1 (stereo not drawn)	-160*
CN(C(=O)OC(C)(C)C)c1ccc(-c2nc3ccccc3s2)cc1	104
COc1ccc(C(=O)Nc2nc(-c3cccs3)c(NC(C)=O)s2)cc1	-83*
CCC(=O)Nc1cc(C(=O)OCC(=O)c2ccccc2Cl)ccc1C	-168*
Cc1cccc(Nc2nc(-c3ccc(O)cc3O)cs2)n1	-126*
Cc1nc(NC(=O)C2CC3CCCC(C2)C3=O)sc1C (stereo not drawn)	-80*
COc1ccc(Cl)cc1C(=O)O/N=C(\N)c1ccccn1	-159*
CC(C)(C)c1ccc(C(=O)NCC(=O)OCC(=O)Nc2nc(-c3ccc(F)cc3)cs2)cc1	-175*
O=C(Nc1cccc(Cl)c1)c1ccc2c(=O)n3c(nc2c1)CCCCC3	-217*
CCCC(=O)NC(c1ccccc1OC)c1ccc2cccnc2c1O (stereo not drawn)	124
Cc1cc(C)c2nc(C)cc(N/N=C/c3ccc(O)cc3)c2c1	112
